In PubChem BioAssay AID1159580 (chemical genetic matrix, 2015):
Where “and” joins values, the source holds several entries; their conditions need not be identical. Equal values may be shown once. The campaign covered roughly 5,500 compounds. About 2,000 (36%) were called active. Another 18% or so got no clear call; they are omitted. Rule as the data show it: active = normalized growth mostly below about 0.91 (no sharp cut-off); inconclusive = no clear call, values can overlap the other calls; inactive = mostly above about 0.92. The list shows a part of the results.

Test: chemical genetic growth profiling, strain panel (AID 1159580);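 also: tested at 20 µM; growth read once vehicle control cultures reached saturation at 30 °C; 1 = growth at the plate median or of vehicle wells; lower values mean less growth of the strain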
Conditions: S. cerevisiae deletion strains, growth OD

Measured: normalized growth

CN1CCN(C(c2ccccc2)c2ccccc2)CC1
inactive: locus YAL013W, strain DEP1, active compounds read low 0.996 | locus YAL021C, strain ccr4, active compounds read low 0.973 | locus YAL026C, strain drs2, active compounds read low 0.988 | locus YAL030W, strain snc1, active compounds read low 0.996 | locus YBL061C, strain skt5, active compounds read low 0.993 | locus YBR009C, strain hhf1, active compounds read low 1.01 | locus YBR021W, strain FUR4, active compounds read low 0.998 | locus YBR023C, strain chs3, active compounds read low 0.985 | locus YBR171W, strain sec66, active compounds read low 0.975 | locus YBR229C, strain ROT2, active compounds read low 1.01 | locus YBR231C, strain swc5, active compounds read low 0.966 | locus YBR279W, strain paf1, active compounds read low 0.995 | locus YCL011C, strain gbp2, active compounds read low 0.998 | locus YCL016C, strain dcc1, active compounds read low 0.973 | locus YCL029C, strain bik1, active compounds read low 0.973 | locus YCL069W, strain vba3, active compounds read low 0.995 | locus YCR088W, strain abp1, active compounds read low 0.983 | locus YDL005C, strain med2, active compounds read low 0.969 | locus YDL035C, strain GPR1, active compounds read low 0.984 | locus YDL040C, strain nat1, active compounds read low 0.98 | locus YDL074C, strain BRE1, active compounds read low 0.993 | locus YDL101C, strain DUN1, active compounds read low 1 | locus YDL134C, strain PPH21, active compounds read low 1.01 | locus YDL185W, strain tfp1, active compounds read low 0.942 | locus YDL192W, strain arf1, active compounds read low 0.971 | locus YDR001C, strain nth1, active compounds read low 1.02 | locus YDR069C, strain doa4, active compounds read low 0.964 | locus YDR101C, strain arx1, active compounds read low 0.988 | locus YDR137W, strain rgp1, active compounds read low 0.994 | locus YDR150W, strain NUM1, active compounds read low 0.989 | locus YDR159W, strain sac3, active compounds read low 0.991 | locus YDR162C, strain NBP2, active compounds read low 1.01 | locus YDR195W, strain ref2 0.958 | locus YDR297W, strain sur2, active compounds read low 0.996 | locus YDR318W, strain mcm21, active compounds read low 0.969 | locus YDR334W, strain swr1, active compounds read low 0.977 | locus YDR335W, strain msn5, active compounds read low 0.994 | locus YDR388W, active compounds read low 0.966 | locus YDR392W, strain spt3, active compounds read low 0.915 | locus YDR502C, strain sam2, active compounds read low 0.978 | locus YEL003W, strain gim4, active compounds read low 0.984 | locus YEL037C, strain rad23, active compounds read low 0.988 | locus YEL061C, strain CIN8 (second series), active compounds read low 0.997 | locus YEL061C, strain CIN8, active compounds read low 0.975 | locus YER015W, strain faa2, active compounds read low 0.979 | locus YER016W, strain bim1, active compounds read low 0.971 | locus YER110C, active compounds read low 0.973 | locus YER111C, strain swi4, active compounds read low 0.983 | locus YER155C, strain BEM2 (second series), active compounds read low 0.932 | locus YER155C, strain BEM2, active compounds read low 1 | locus YER167W, strain BCK2, active compounds read low 0.997 | locus YFR010W, strain ubp6, active compounds read low 0.99 | locus YGL078C, strain dbp3, active compounds read low 0.989 | locus YGL086W, strain mad1, active compounds read low 0.983 | locus YGL167C, strain pmr1, active compounds read low 0.98 | locus YGL173C, strain kem1, active compounds read low 0.979 | locus YGL227W, strain vid30, active compounds read low 0.968 | locus YGL240W, strain doc1, active compounds read low 1.01 | locus YGL248W, strain PDE1, active compounds read low 1 | locus YGL253W, strain hxk2, active compounds read low 0.985 | locus YGR078C, strain PAC10, active compounds read low 0.998 | locus YGR135W, strain pre9, active compounds read low 0.979 | locus YGR229C, strain SMI1, active compounds read low 1.03 | locus YGR252W, strain gcn5, active compounds read low 1.03 | locus YHR013C, strain ard1, active compounds read low 0.902 | locus YHR027C, strain rpn1, active compounds read low 0.985 | locus YHR030C, strain SLT2, active compounds read low 0.995 and 0.998 | locus YHR079C, strain IRE1 (second series), active compounds read low 0.969 | locus YHR079C, strain IRE1, active compounds read low 0.992 | locus YHR094C, strain hxt1, active compounds read low 0.965 | locus YHR129C, strain ARP1, active compounds read low 0.999 | locus YHR142W, strain chs7, active compounds read low 1 | locus YHR200W, strain rpn10, active compounds read low 0.966 | locus YIL066C, strain RNR3, active compounds read low 1 | locus YIL073C, strain SPO22, active compounds read low 0.965 | locus YIL125W, strain kgd1, active compounds read low 0.981 | locus YIR030C, strain dcg1, active compounds read low 0.967 | locus YJL092W, strain hpr5, active compounds read low 0.991 | locus YJL095W, strain BCK1 (second series), active compounds read low 0.993 | locus YJL095W, strain BCK1, active compounds read low 0.966 and 0.998 | locus YJL115W, strain asf1, active compounds read low 0.996 | locus YJL129C, strain trk1, active compounds read low 0.968 | locus YJL134W, strain LCB3, active compounds read low 0.997 | locus YJL154C, strain vps35, active compounds read low 0.999 | locus YJL164C, strain tpk1, active compounds read low 1.02 | locus YJL166W, strain qcr8, active compounds read low 1.01 | locus YJL168C, strain set2, active compounds read low 0.968 | locus YJL187C, strain SWE1 (second series), active compounds read low 0.999 | locus YJL187C, strain SWE1, active compounds read low 0.994 | locus YJR043C, strain POL32, active compounds read low 1.01 | locus YJR066W, strain TOR1, active compounds read low 0.994
